TDP1 cell CPT = qHTS for Inhibitors of human tyrosyl-DNA phosphodiesterase 1 (TDP1): qHTS in cells in presence of CPT; 420,000 tested, 12% active; AID 686979, 2013; Potency, µM (doses to about 46.2 µM), actives largely listed as inhibitors; chicken DT40 Tdp1-/-;hTDP1 cells + 20 nM CPT, ATP luminescence, 48 h; also: nearly all actives have a fitted effect of over 55% in size
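Cell growth measured by CellTiter-Glo luminescence after a minimum 48 h, 37 C compound exposure with 20 nM CPT in Tdp1-knockout DT40 cells stably expressing hTDP1, seeded 400/well; qHTS titration format.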
DT40 TDP1 no CPT = qHTS for Inhibitors of human tyrosyl-DNA phosphodiesterase 1 (TDP1): qHTS in cells in absence of CPT; 420,000 tested, 15% active; AID 686978, 2013; DT40 Tdp1-/- hTDP1 cells, no CPT, ATP luminescence, 48 h; Potency, µM (top dose mostly 46.2 µM), usual class: inhibitors; also: nearly all actives have a fitted effect of over 55% in size
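Chicken DT40 Tdp1-/- cells complemented with human TDP1, screened without camptothecin (DMSO vehicle only), 400 cells/well. Compounds pin-transferred, cells incubated at 37 °C for at least 48 hr. Growth read as ATP-dependent luminescence (CellTiter-Glo, 30 min at RT).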
HepG2 tox = qHTS for Inhibitors of TGF-b: Cytotox Counterscreen. HepG2 CAGA-GFP viability, ATP luminescence, 18 h. Potency, µM (highest dose often 46.1 µM), most hits filed as cytotoxic. 410,000 tested, 0.76% active. AID 588856, 2011
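CellTiter-Glo luminescence gave cytotoxicity after 18 hours at 37 degrees C. The cells were HepG2 CAGA-GFP in 1% FBS DMEM, stimulated with 500 pg/mL TGF-beta after compound addition. %Activity was normalised to no-cell wells (complete cell-killing) and DMSO (no toxicity), and curves were fitted and classified.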
IL-1B inflam inh = qHTS for Inhibitors of Inflammasome Signaling: IL-1-beta AlphaLISA Primary Screen | activity change, % at 57.5 µM | THP-1 LPS/ATP IL-1B secretion, AlphaLISA, 16 h; stronger effect = lower value | 360,000 tested, 4.7% active | AID 743279, 2014; in the data active = activity change below about -50%; inconclusive = mostly about -30% to -49%
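THP-1 cells pretreated 1 hr with compounds (up to 57.5 uM final), then stimulated with LPS (250 ng/mL final) plus ATP (1.25 mM final); secreted IL-1B measured by AlphaLISA after 16 hr, decreased signal indicating inhibition.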
TGFb inhibitor = qHTS for Inhibitors of TGF-b; AID 588855, 2011; 410,000 tested, 1.2% active; HepG2 CAGA-GFP TGF-b/SMAD3 reporter, GFP fluorescence, 18 h; TGF-beta stimulated, 500 pg/mL final; Potency, µM (top dose mostly 46.1 µM), actives largely listed as inhibitors; also: nearly all actives have a fitted effect of over 65% in size
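Using HEPG2 CAGA-GFP reporter cells at 1000 cells/well, we pinned test compounds, stimulated with recombinant TGF-beta (500 pg/mL final) and measured total well GFP after 18 h.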
TDP1 inh = qHTS Assay for Inhibitors of Tyrosyl-DNA Phosphodiesterase (TDP1). recombinant TDP1, AlphaScreen DNA substrate cleavage. 350,000 tested, 0.28% active. Potency, µM (top dose mostly 130 µM), hits mostly inhibitors. Tyrosyl-DNA phosphodiesterase 1 (Homo sapiens), Q9NUW8; also: nearly all actives have a fitted effect of over 40% in size
Target sequence (Q9NUW8 whole entry, looked up): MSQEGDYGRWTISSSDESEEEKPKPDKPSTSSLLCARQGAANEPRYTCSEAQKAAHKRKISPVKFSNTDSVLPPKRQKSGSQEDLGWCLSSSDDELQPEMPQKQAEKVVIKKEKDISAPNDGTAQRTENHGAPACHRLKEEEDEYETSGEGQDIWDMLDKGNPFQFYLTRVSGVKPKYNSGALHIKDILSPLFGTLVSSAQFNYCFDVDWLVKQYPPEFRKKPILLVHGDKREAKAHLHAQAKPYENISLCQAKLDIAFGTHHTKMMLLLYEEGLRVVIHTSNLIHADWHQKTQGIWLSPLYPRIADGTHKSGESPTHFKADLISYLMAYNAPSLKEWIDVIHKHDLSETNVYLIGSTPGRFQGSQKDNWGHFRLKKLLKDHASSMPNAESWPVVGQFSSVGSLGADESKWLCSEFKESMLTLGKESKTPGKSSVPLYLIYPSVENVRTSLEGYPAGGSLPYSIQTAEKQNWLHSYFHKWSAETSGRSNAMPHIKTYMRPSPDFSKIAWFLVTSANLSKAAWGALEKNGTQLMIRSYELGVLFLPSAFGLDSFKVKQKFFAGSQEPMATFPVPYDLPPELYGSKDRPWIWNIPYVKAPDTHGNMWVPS
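Recombinant E. coli-expressed Tdp1 (1 nM) preincubated with compound 15 min at RT, then 5'-biotin/3'-phosphotyrosine-FITC DNA substrate (15 nM) added for 5 min. AlphaScreen beads (10 ug/ml) added, 10 min RT; tyrosine-FITC cleavage read as signal loss.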
Hits are given with their value; . = inactive; ? = inconclusive; / = no result shown; [ ] = remark or other dose. Hits are enriched below; roughly 19% of the tested compounds scored in any of these assays. Unless noted, calls follow the shape of the dose curve; as a rule, active = well fitted curve in the direction sought with a large enough effect; inconclusive = small, poorly fitted or top-dose-only effect, or another doubt; inactive = no such curve, though single readings can be large; an effect the other way counts as inactive or inconclusive.

SMILES	TDP1 cell CPT	DT40 TDP1 no CPT	HepG2 tox	IL-1B inflam inh	TGFb inhibitor	TDP1 inh
COC(=O)[C@H]1C[C@@]2(O)CN(S(=O)(=O)c3ccc(C)cc3)C[C@@]2(OC(=O)NCC2CCCCC2)C[C@H]1C(=O)OC	.	?	.	.	.	/
COCCCNC(=O)c1ccc(Cn2c(=O)c3ccccc3n(CC(=O)Nc3c(C)cccc3C)c2=O)cc1	?	.	.	/	.	.
CC[C@H](C)[C@H](NC(=O)[C@H](CC(=O)O)NC(=O)[C@H](CC(C)C)NC(=O)[C@H](NC(C)=O)C(c1ccccc1)c1ccccc1)C(=O)N[C@H](C(=O)N[C@@H](Cc1c[nH]c2ccccc12)C(=O)O)[C@@H](C)CC	/	/	/	/	/	.
CCOc1ccc(CCNC(=O)CCOc2cc(C)ccc2C)cc1OCC	?	18µM	.	.	.	.
C/C=C\C=C\C(=O)Nc1cccc(C2=NOC3(C2)C[C@H](C(N)=O)N(C(=O)c2ccccc2C(=O)c2ccccc2)C3)c1 (some centres not stated)	?	16µM	.	.	?	.
N#CSCC(=O)c1cccc2ccccc12	4.6µM	4.6µM	.	-61	?	.
Cc1ccc(C(=O)NN2C(=O)c3ccc(S(=O)(=O)c4ccc(C(=O)O)cc4)cc3C2=O)cc1	18µM	?	.	.	.	.
Cc1cc(/C=C(\C#N)C(=O)NC2CCCCCC2)c(C)[nH]1	.	?	.	.	.	.
CC(C)(C)NC(=O)c1ccc2c(c1)CCO2	.	.	.	.	.	.
COc1ccc(CNc2nc(-c3ccco3)nn2C(=O)CC(C)C)cc1	.	.	.	/	.	.
Cc1c(C(=O)NC(C)(C)CO)sc2ncnc(NCCN(C)C)c12	.[9.04 µM]	.	/	/	/	/
CC1=NN(C(N)=S)C(=O)C1N=Nc1ccccc1C (configuration not stated)	1.6µM	1.6µM	.	.	.	.
CCN1C(=O)c2ccccc2Sc2ccc(NC(=O)N3CCN(c4cc(C)ccc4C)CC3)cc21	5.8µM	4.1µM	.	/	?	.
O=C(c1cccc(S(=O)(=O)NCCOc2ccccc2)c1)N1CCN(c2ncccn2)CC1	25.9µM	23.1µM	.	.	.	.
CCN(CC)C(=O)N1CCC(NC(=O)c2ccc(C(C)(C)C)cc2)CC1	?	23µM	.	.	.	.
O=C1C(=O)N(C2CCN(S(=O)(=O)c3ccc(F)cc3)CC2)CCN1Cc1ccccc1	.	.	.	/	.	.
CC1CN(C(C)C)C(=S)N(c2ccccc2)C1=O (configuration not stated)	.	.	.	.	.	/
O=S(=O)(c1ccc(-c2csc(=Nc3ccc(OC(F)(F)Cl)cc3)n2CCCO)cc1)N1CCCC1	2.9µM	2.3µM	.	/	3.5µM	.
COc1cccc(-c2ccc3ncnc(NCCNC(C)=O)c3c2)c1	15µM	?	/	/	/	/
COc1ccc(-c2noc(C(C)NC(=O)c3ccco3)n2)cc1OC (configuration not stated)	.	.	.	.	.	.
Cc1ccc(NC(=S)NC2CCSc3ccccc32)cc1C (configuration not stated)	16µM	?	.	-81	16µM	.
CCN1CCN(Cc2ccc(NC(=O)c3ccc(C)c(NC(=O)c4nccn4C)c3)cc2C(F)(F)F)CC1	.	.	.	-58	?	.
Cc1ccc(NC(=O)c2cc(N3C(=O)C=CC3=O)ccc2N2CCOCC2)cc1	0.82µM	2.3µM	.	-63	.	.
CCOC(=O)c1c(NC(=O)CSc2nc3ccccc3s2)sc(C)c1C	16µM	?	.	.	.	.
C(=C\c1ccccc1)/CN1CCN(C(CCc2ccccc2)c2nnnn2-c2ccc3c(c2)OCCO3)CC1 (configuration not stated)	10µM	21µM	.	.	?	/
SMILES	TDP1 cell CPT	DT40 TDP1 no CPT	HepG2 tox	IL-1B inflam inh	TGFb inhibitor	TDP1 inh
COc1ccc(C2(CNC(=O)c3cc(OC)c(OC)c(OC)c3)CCCC2)cc1OC	?	?	.	.	.	/
C(=N\Nc1nc(-c2ccccn2)nc2ccccc12)/c1ccccc1	/	/	.	/	1.8µM	.
O=S(=O)(NCc1cccs1)c1ccccc1Cl	.	.	.	.	.	.
CC(=O)N(Cc1nc2sc(C)c(C)c2c(=O)[nH]1)C1CCCC1	21µM	?	.	.	.	.
O=C(NCCN1C(=O)S/C(=C/c2cccnc2)C1=O)c1cccs1	?	?	.	?	.	.
COc1cc(NC(=O)c2ccc3c(c2)S(=O)(=O)N=C2CCCCCN23)cc(OC)c1	?	?	.	.	?	.
O=C(O)CC/C=C\C[C@@H]1CO[C@H](c2ccccc2Cl)O[C@@H]1c1ccccc1O	.	.	/	/	/	.
CCc1noc(C)c1C(=O)Nc1nc(-c2ccc(OC)c(OC)c2)cs1	?	?	.	?	.	/
CC(CC(=O)NCc1ccc(Cl)cc1)CC1=NS(=O)(=O)c2ccccc2N1 (configuration not stated)	?	?	.	/	?	.
Cc1nnc(NC(=O)c2nc(SC(C)C)ncc2Cl)s1	.	.	.	/	.	.
Cc1ccc(C(C)C)c(OCC(=O)NNC(=O)Nc2ccccc2)c1	.	?	.	-76	?	/

Screens deposited in PubChem BioAssay by National Center for Advancing Translational Sciences (NCATS).
